The list is not random: actives were taken first. Their share in the collection is about 12%.
G9a inh = qHTS Assay for Inhibitors of Histone Lysine Methyltransferase G9a. Histone-lysine N-methyltransferase EHMT2 (Homo sapiens), Q96KQ7. G9a H3K9 monomethylation, AlphaScreen, 2 h. Potency, µM (titrated, usually from 102 µM), most hits filed as inhibitors. hit rate 8.8% among 350,000; also: nearly all actives have a fitted effect of over 75% in size
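G9a (20 nM) preincubated 15 min RT with compounds, then 500 nM biotinylated H3K9 peptide and 20 uM SAM added; 2 h RT reaction. Monomethyl-H3K9 product detected by AlphaScreen with anti-H3K9me1 antibody, streptavidin donor and anti-rabbit IgG acceptor beads.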
HP1b chromo inh = HTS for Inhibitors of HP1-beta Chromodomain Interactions with Methylated Histone Tails | Chromobox protein homolog 1 (Homo sapiens), P83916 | AlphaScreen HP1-beta / biotin-H3K9me3 peptide binding | Potency, µM (top dose mostly 114 µM), actives largely listed as inhibitors | hit rate 0.56% among 390,000 | AID 540317, 2011; also: nearly all actives have a fitted effect of over 70% in size
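HP1-beta protein (50 nM final) preincubated 30 min at room temperature with biotinylated H3(1-18)K9me3 peptide (50 nM) in PBS pH 7.4, 0.01% Tween-20, then compound added for 30 min. AlphaScreen streptavidin donor/nickel chelate acceptor beads (10 ug/mL final), 30 min dark, luminescence read.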
JMJD2A Tudor = qHTS Assay for Inhibitors of JMJD2A-Tudor Domain; Lysine-specific demethylase 4A (Homo sapiens), O75164; AlphaScreen JMJD2A-Tudor / H3K4me3 peptide binding; Potency, µM (top dose mostly 114 µM), usual class: inhibitors; hit rate 4.4% among 390,000; AID 504339, 2011; also: nearly all actives have a fitted effect of over 50% in size
Target sequence (O75164 whole entry, looked up, the tested form may be a part): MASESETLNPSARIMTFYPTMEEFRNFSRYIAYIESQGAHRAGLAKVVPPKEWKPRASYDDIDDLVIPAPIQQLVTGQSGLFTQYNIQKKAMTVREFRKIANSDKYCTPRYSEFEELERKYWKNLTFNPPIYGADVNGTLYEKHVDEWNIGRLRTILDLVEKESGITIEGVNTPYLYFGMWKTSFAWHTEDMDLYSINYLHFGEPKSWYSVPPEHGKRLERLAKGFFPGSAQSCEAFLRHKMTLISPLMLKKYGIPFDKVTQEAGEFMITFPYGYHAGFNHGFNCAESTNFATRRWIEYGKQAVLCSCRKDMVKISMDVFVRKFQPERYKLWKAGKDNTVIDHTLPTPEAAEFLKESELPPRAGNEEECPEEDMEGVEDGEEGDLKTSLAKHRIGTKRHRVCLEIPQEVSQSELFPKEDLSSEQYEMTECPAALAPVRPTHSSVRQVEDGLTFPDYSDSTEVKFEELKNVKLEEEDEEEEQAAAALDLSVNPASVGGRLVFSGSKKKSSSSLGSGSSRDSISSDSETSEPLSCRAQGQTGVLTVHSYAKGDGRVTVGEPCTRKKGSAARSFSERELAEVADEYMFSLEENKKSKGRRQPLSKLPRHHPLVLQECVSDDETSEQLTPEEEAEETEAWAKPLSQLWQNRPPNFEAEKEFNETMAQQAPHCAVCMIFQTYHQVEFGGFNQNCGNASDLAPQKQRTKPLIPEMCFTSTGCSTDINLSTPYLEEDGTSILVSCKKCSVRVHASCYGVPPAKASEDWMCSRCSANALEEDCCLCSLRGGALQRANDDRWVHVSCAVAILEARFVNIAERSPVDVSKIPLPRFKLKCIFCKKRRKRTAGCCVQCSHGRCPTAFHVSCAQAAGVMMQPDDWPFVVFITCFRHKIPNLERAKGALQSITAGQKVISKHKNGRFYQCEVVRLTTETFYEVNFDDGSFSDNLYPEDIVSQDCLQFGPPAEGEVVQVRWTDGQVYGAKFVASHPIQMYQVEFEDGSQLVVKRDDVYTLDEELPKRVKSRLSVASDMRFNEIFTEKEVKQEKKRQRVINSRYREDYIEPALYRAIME
Sfp PPTase inh = qHTS Assay for Inhibitors of Bacillus subtilis Sfp phosphopantetheinyl transferase (PPTase). Biochemical Sfp PPTase activity, qHTS. Potency, µM, hits mostly inhibitors. hit rate 3.5% among 310,000;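 also: the enzyme is Sfp with the accession as filed and its product quenches rhodamine fluorescence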
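Fluorescence-quenching assay: 15 nM Sfp-PPTase preincubated 15 min at room temperature with compound, then 5 uM rhodamine-CoA and 12.5 uM BHQ-2-labelled YbbR peptide added. Fluorescence (ex 525/em 598 nm) read at start and after 30 min; difference gives rate.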
BAZ2B block = qHTS Assay for Inhibitors of BAZ2B; Bromodomain adjacent to zinc finger domain protein 2B (Homo sapiens), Q9UIF8; AlphaScreen BAZ2B-H3K14Ac peptide displacement; Potency, µM (series often up to 114 µM), usual class: inhibitors; hit rate 4.4% among 360,000; AID 504333, 2011; also: nearly all actives have a fitted effect of over 60% in size
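Multi-concentration screen (max 110 uM) measuring displacement of acetylated histone H3 peptide from BAZ2B by AlphaScreen, using 50 nM protein, 50 nM peptide and 10 ug/mL streptavidin donor plus Ni-chelate acceptor beads.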
L3MBTL1 block = qHTS Assay for the Inhibitors of L3MBTL1; Lethal(3)malignant brain tumor-like protein 1 (Homo sapiens), Q9Y468; AlphaScreen L3MBTL1–H3K9me1 peptide binding; Potency, µM (top dose mostly 57.1 µM), actives largely listed as inhibitors; hit rate 0.66% among 230,000; AID 485360, 2010; also: nearly all actives have a fitted effect of over 60% in size
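L3MBTL1 50 nM + b-AHA-H3(1-15)K9me1 75 nM, 30 min RT; compound added, 30 min RT; streptavidin donor/Ni-chelate acceptor beads 10 ug/mL each final, 30 min RT dark; AlphaScreen read.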
Hits are given with their value; – = inactive; ? = inconclusive; · = not tested or not shown; [ ] = remark or other dose. Calls follow the shape of the dose curve; as a rule, active = well fitted curve in the direction sought with a large enough effect; inconclusive = small, poorly fitted or top-dose-only effect, or another doubt; inactive = no such curve, though single readings can be large; an effect the other way counts as inactive or inconclusive.

SMILES	G9a inh	HP1b chromo inh	JMJD2A Tudor	Sfp PPTase inh	BAZ2B block	L3MBTL1 block
CC(C)c1ccc(O)c(NC(=O)c2cncc(Br)c2)c1	40µM	–	–	–	–	–
CC(=O)N(CC(=O)O)c1ccccc1C(=O)O	18µM	–	–	–	–	–
O=C(C1CC1)N(CCN(Cc1ccccc1)C(=O)C1CC1)Cc1ccccc1	·	–	–[11.4 µM]	–	–	–
Cc1ccc(C(=O)NCCSc2c(C)[nH]c3ccccc23)cc1[N+](=O)[O-]	50.1µM	–	?	–	?	–
COCCSc1nnc(NC(=O)Cc2cccs2)s1	?	–	–	–	–	–
O=C(O)C1CCN(Cc2oc(CO)cc(=O)c2O)C1 (stereo not drawn)	·	–	?	·	·	·
COc1cccc(C2NC(CCSC)(C(=O)O)C3C(=O)N(C(C)C)C(=O)C23)c1O (stereo not drawn)	?	–	–	?	39.8µM	·
Cc1cccc(NS(=O)(=O)c2ccc3c(c2)OCC(C(=O)N2CCCC2)O3)c1C (stereo not drawn)	–	–	–	·	–	·
N#Cc1ccc(C(=O)NCC2CCCCC2)cc1	50.1µM	–	–	–	–	·
CCc1ccc(CNC(=O)CCCN2C(=O)CCn3nc(-c4cccn4C)cc32)cc1	?	–	?	·	?	·
O=C1[O][Bi][O]c2ccccc21	3.2µM	·	·	–	·	·
O=C1c2ccccc2C(=O)N1CCSc1n[nH]c(=S)s1	1.3µM	?	18µM	50µM	?	·
Cc1ccc(NC(=O)CN2CCOCC2)cc1Cl	–	–	–	–	–	·
CCOc1ccccc1NC(=O)NC(CC)c1c(-n2cccc2)sc2c1CCN(C)C2 (stereo not drawn)	?	–	–	·	–	·
CC(=O)Nc1cc(C(=O)NCc2ccc(F)cc2)ccc1Sc1ccc(C)cc1	–	–	–	·	–	·
Cc1ccc(-c2nnn(CC(=O)N3CCC(C)CC3)n2)o1	35.5µM	–	–	–	–	·
CC(C)n1c(O)c(N=NC(=O)c2ccccc2NS(=O)(=O)c2cccs2)c2ccccc21	–	–	14.1µM	–	?	–
CCOc1ccc(NS(=O)(=O)c2ccc3[nH]cc(C(=O)N4CCCCCC4)c(=O)c3c2)cc1	–	–	–	·	·	·
COCCSc1nnc(NC(=O)C2CC(=O)N(c3ccc(OC)cc3)C2)s1 (stereo not drawn)	–	–	–	–	–	·
CCOc1ccc(NC(=O)CC2C(=O)N(c3ccccc3)C(=O)N2C2CCCC2)cc1 (stereo not drawn)	?	–	–	·	–	·
COc1ccc(C(=O)CN2CCN(S(=O)(=O)c3ccc(F)cc3)CC2)cc1	?	–	–	·	–	·
CC(=O)Nc1ccc(NC(=O)C(C)OC(=O)C2(c3ccc(Cl)cc3)CCCC2)cc1 (stereo not drawn)	50.1µM	–	–	–	–	–
COC(=O)c1c(-c2cccs2)csc1NC(=O)c1ccc(OC)c(OC)c1	2.8µM	?	–	·	–	·
COc1ccc(N2CCN(C(=O)CCC(=O)N3Cc4ccccc4Oc4ncccc43)CC2)cc1	·	–	–	–	39.8µM	·
COc1ccc(OCc2nc(N)nc(Nc3ccc(C)cc3)n2)cc1	–	–	–	–	–	–
SMILES	G9a inh	HP1b chromo inh	JMJD2A Tudor	Sfp PPTase inh	BAZ2B block	L3MBTL1 block
CCOc1ccc(NC(=O)Cn2cc(C(=O)c3ccc(CC)cc3)c(=O)c3cc(OC)c(OC)cc32)cc1	–	–	–	·	–	·
S=c1[nH]c2ccccc2s1	11µM	·	·	–	·	·
COc1cc(NS(=O)(=O)c2cccc3nsnc23)cc(OC)c1	2µM	–	45µM	–	56µM	·
Cc1ccc(OCC(=O)N(Cc2ccc(N(C)C)cc2)C2CCS(=O)(=O)C2)cc1 (stereo not drawn)	39.8µM	–	?	–	?	–
CSc1nc2c([nH]1)c(=S)n(C)c(=O)n2C	·	–	–	·	·	·
O=C(O)c1ccc(/C=C2/SC(=S)N(Cc3ccccc3)C2=O)cc1	?	–	?	–	?	·
O=C(C1CCCC1)N1CCCC(Nc2ccc(F)cc2)C1 (stereo not drawn)	?	–	–	–	–	·
C/C(=N\NC(=S)NC1CCCCC1)c1ccc(O)cc1	35µM	?	?	79µM	?	–
O=C(N/N=C/c1cccnc1)c1cc(-c2cccs2)nc2ccccc12	–	–	–	–	–	–
CCn1nnc2cc(C(=O)Nc3cccc(C)c3C)ccc21	–	–	–	·	–	·
c1ccc(-c2cnnc(-c3ccccn3)n2)cc1	·	–	11µM	·	·	·
O=C(N/N=C/c1ccc(O)c(O)c1O)/C(=C/c1ccc([N+](=O)[O-])cc1)NC(=O)c1ccccc1	1.58µM	25.1µM	31.6µM	44.7µM	?	·
CC(OC(=O)c1ccccc1NCCO)C(=O)NCC(=O)Nc1ccc(F)c(F)c1F (stereo not drawn)	28µM	–	–	–	–	·
COc1cc(CNCc2c[nH]c3ccccc23)cc(OC)c1	14.1µM	?	3.55µM	–	56.2µM	–
CCOC(=O)C1=NN(c2ccccc2)C(=O)C1	·	–	–	–	–	–
COC(=O)c1cc2sccc2n1Cc1ccc(F)cc1Cl	–	–	–	·	–	·
Cc1ccc(CNC(=O)CCCC(=O)Nc2cc(C)on2)cc1	·	?	15.8µM	–	–	–
O=C(O)c1ccc(N2CCN(Cc3ccc4c(c3)OCO4)CC2)c([N+](=O)[O-])c1	–[2.33 µM]	?	?	–	–	·
COc1ccc(-c2n[nH]c(=S)n2CC(C)C)cc1	1µM	–	4µM	–	–	·
CC1CCN(c2ccc(C(=O)O)cc2NS(=O)(=O)c2ccc(Br)cc2)CC1	28µM	–	–	–	–	–
Cc1ccncc1C(=O)O	·	·	·	–	·	·
CC(C)(C)OC(=O)Cc1nnc(-c2cc3ccccc3[nH]2)s1	·	·	–	·	·	·
O=C(NCCn1cc(SCc2ccccc2F)c2ccccc21)c1cccs1	–	–	–	·	–	·
Cc1ccc(C)c(NC(=O)CSc2c(C)cnc3c2c(=O)n(C)c(=O)n3C)c1	–	–	–	·	–	·
CC1CCN(CCCCOc2ccc(F)cc2)CC1	?	?	3.2µM	–	?	·

From PubChem BioAssay
